# Several values for one entry are separate records, joined by “and”; a condition that tells them apart may be missing. Identical values can stand only once. Inconclusive results are not listed. Entries that show only a call come without a potency. Activity calls are given as the source filed them. Unless noted, calls follow the shape of the dose curve; as a rule, active = well fitted curve in the direction sought with a large enough effect; inconclusive = small, poorly fitted or top-dose-only effect, or another doubt; inactive = no such curve, though single readings can be large; an effect the other way counts as inactive or inconclusive.
# How the values were obtained:
# [1] = P-glycoprotein substrates identified in KB-8-5-11 adenocarcinoma cell line, qHTS therapeutic library screen (AID 1346987); also: nearly all actives have a fitted effect of over 65% in size; also: potency is read from the fitted curve at half-maximal effect
# In short: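 Human cervical adenocarcinoma KB-8-5-11 cells, selected in colchicine to over-express P-gp and assayed without it, were exposed for 72 h to titrated compounds. An ATP-based luminescent viability signal gave AC50.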
# [2] = NS1 protein of Zika virus - qHTS assay to identify small molecule inhibitors in human HEK 293 cells (AID 1347053); also: series mostly up to about 46 µM; nearly all actives have a fitted effect of over 55% in size
# In short: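 Readout was TR-FRET using paired anti-NS1 antibodies after 24 h infection of HEK 293 cells with ZIKV MR766 (MOI = 0.5). Compound preceded virus by 1 h; reduced signal reflects lower NS1 expression.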
# [3] = Natriuretic polypeptide receptor (hNpr1) antagonism - Pilot counterscreen GloSensor control cell line (AID 1347045; calls by dose curve; also: series mostly up to about 38 µM)
# In short: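 The SNP-driven cGMP luminescence signal (50 uM, 20 min, room temperature) was measured in GloSensor HEK293 control cells. Compounds were tested as a LOPAC titration series and preincubated for 30-50 min.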
# [4] = molecular target: Atrial natriuretic peptide receptor 2 (Homo sapiens) (UniProt P20594); assay: Natriuretic polypeptide receptor (hNpr2) antagonism - Pilot subtype selectivity assay (AID 1347050; calls by dose curve)
# Atrial natriuretic peptide receptor 2 (Homo sapiens), sequence (P20594 whole entry, looked up): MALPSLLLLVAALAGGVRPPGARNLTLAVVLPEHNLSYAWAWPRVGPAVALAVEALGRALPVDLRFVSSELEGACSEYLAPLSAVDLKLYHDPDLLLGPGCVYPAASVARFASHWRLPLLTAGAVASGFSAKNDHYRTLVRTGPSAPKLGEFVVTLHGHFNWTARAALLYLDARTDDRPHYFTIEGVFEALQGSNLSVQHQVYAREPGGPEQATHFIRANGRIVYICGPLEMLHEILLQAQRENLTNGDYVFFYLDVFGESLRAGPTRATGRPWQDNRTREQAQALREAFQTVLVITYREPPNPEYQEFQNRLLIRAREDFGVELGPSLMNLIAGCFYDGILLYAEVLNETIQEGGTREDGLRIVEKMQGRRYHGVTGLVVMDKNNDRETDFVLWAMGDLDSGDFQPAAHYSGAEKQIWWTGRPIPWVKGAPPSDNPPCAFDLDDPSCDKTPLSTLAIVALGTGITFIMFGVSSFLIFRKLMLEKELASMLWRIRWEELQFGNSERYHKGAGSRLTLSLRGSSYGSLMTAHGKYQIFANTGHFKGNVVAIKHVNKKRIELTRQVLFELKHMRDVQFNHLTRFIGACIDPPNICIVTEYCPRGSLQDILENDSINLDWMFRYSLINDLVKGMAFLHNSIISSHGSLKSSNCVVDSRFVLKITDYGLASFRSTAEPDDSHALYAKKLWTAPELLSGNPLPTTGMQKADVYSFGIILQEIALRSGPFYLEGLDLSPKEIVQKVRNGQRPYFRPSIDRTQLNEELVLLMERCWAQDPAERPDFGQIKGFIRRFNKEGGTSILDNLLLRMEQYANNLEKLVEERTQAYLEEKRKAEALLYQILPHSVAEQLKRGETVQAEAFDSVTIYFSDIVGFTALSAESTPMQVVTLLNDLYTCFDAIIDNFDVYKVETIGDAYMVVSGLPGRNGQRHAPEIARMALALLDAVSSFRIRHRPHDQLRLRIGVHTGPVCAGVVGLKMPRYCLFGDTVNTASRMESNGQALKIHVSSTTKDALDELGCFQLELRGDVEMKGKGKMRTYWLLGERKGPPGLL
# In short: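 Antagonist mode: compounds (LOPAC1280, seven 1:5 dilutions) added 30 min before 1 nM hNppC stimulation of hNpr2-HEK293 cGMP-sensor cells; luminescence read before and 20 min after agonist at ambient temperature.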
# [5] = molecular target: Tyrosine-protein phosphatase non-receptor type substrate 1 (Homo sapiens) + Leukocyte surface antigen CD47 (Homo sapiens) (UniProt P78324+Q08722); assay: CD47-SIRPalpha protein protein interaction - LANCE assay qHTS validation (AID 1347057; active = well fitted curve in the direction sought with a large enough effect in the signal ratio, with a control signal flat, not every such curve was filed as active; the % refers to the signal ratio; also: series mostly up to about 38 µM)
# Tyrosine-protein phosphatase non-receptor type substrate 1 (Homo sapiens) + Leukocyte surface antigen CD47 (Homo sapiens), sequence (P78324 whole entry, looked up, the tested form may be a part): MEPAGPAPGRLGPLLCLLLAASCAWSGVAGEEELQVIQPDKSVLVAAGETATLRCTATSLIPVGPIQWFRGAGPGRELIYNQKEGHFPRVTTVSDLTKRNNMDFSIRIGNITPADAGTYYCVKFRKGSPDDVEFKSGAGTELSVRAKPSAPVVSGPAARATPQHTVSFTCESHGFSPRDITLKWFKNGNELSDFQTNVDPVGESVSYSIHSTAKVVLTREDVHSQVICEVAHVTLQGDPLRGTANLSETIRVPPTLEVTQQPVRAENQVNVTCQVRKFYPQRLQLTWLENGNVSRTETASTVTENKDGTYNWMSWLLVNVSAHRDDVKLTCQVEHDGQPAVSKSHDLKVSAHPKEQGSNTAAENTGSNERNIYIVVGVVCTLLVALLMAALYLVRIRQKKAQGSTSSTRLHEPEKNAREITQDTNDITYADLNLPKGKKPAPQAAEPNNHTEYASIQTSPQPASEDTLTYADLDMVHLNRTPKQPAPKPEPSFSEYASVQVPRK
# Tyrosine-protein phosphatase non-receptor type substrate 1 (Homo sapiens) + Leukocyte surface antigen CD47 (Homo sapiens), sequence (Q08722 whole entry, looked up, the tested form may be a part): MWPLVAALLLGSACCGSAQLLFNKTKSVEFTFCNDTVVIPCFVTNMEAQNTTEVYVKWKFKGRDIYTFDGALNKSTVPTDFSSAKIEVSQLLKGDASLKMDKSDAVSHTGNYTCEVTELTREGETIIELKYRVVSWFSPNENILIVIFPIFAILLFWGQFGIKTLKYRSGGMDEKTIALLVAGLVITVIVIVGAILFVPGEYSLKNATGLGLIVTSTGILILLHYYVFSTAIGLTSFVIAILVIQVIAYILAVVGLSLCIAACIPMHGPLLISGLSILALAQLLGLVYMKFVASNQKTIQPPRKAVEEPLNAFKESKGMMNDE
# In short: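 Inhibition of soluble CD47/SIRPalpha ectodomain association by titrated compounds, measured as 665/615 nm time-resolved FRET ratio after sequential 30 min room-temperature incubations.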
SMILES,Potency [1],Potency [2],outcome [3],Potency [4],outcome [5]
OCCn1cc(-c2cnc3nnn(Cc4ccc5ncccc5c4)c3n2)cn1,inactive,inactive,–,–,–
COc1ccc2nc(S(=O)Cc3ncc(C)c(OC)c3C)[nH]c2c1 (stereo unspecified),inactive,inactive,–,–,–
CN(C)C(=O)c1ccc(S(=O)(=O)c2ccc(NC(=O)[C@@](C)(O)C(F)(F)F)c(Cl)c2)cc1,–,inactive,–,–,–
NCCCC(N)(C(=O)O)C(F)F (stereo unspecified),inactive,inactive,inactive,inactive,inactive
NNCCc1ccccc1,inactive,inactive,–,inactive,inactive
N[C@@H]1CONC1=O,–,inactive,inactive,inactive,inactive
c1ccc([C@H]2CN3CCSC3=N2)cc1,inactive,inactive,inactive,inactive,inactive
Cn1cnc2c(F)c(Nc3ccc(Br)cc3Cl)c(C(=O)NOCCO)cc21,inactive,inactive,–,–,–
O=c1ncn2nc(Sc3ccc(F)cc3F)ccc2c1-c1c(Cl)cccc1Cl,inactive,inactive,–,–,–
Nc1nccc(-c2ccc3noc(-c4ccc(Cl)cc4)c3c2)n1,inactive,inactive,–,–,–
COc1ccc(COc2cc3oc(=O)c4cc(C(C)O)ccc4c3cc2OC)cc1 (stereo unspecified),8.33 µM (active) and 3.66 µM (active),inactive,–,–,–
Nc1nc2c(ncn2COCCO)c(=O)[nH]1,–,inactive,inactive,inactive,inactive
CCCS(=O)(=O)Nc1ccc(F)c(C(=O)c2c[nH]c3ncc(-c4ccc(Cl)cc4)cc23)c1F,inactive,inactive,–,–,–
CS(=O)(=O)Oc1ccc2c(NC(N)=O)c(C(=O)c3ccc(Cl)cc3Cl)oc2c1,inactive,inactive,–,–,–
Nc1ccc(S(=O)(=O)Nc2ccnn2-c2ccccc2)cc1,inactive,inactive,inactive,inactive,inactive
Cc1ccc(N(CC2=NCCN2)c2cccc(O)c2)cc1,inactive,inactive,–,inactive,–
Cc1[nH]c(=O)c(C#N)cc1-c1ccncc1,inactive,inactive,–,inactive,inactive
COc1cc(Oc2ccnc3cc(OC)c(OC)cc23)ccc1NC(=O)NC(C)c1nccs1 (stereo unspecified),inactive,inactive,–,–,–
NC[C@H](O)c1ccc(O)c(O)c1,–,inactive,inactive,inactive,inactive
CCOc1cc(C=C2C(=O)N(c3ccccc3)N=C2C)cc(Cl)c1OCC(=O)OC,inactive,inactive,–,–,–
CNC(=O)c1ccc(C)c(-n2c(C)cc(OCc3ccc(F)cc3F)c(Br)c2=O)c1,inactive,inactive,–,–,–
CC(C)(C)NCC(O)c1ccc(O)c(CO)c1 (stereo unspecified),inactive,inactive,inactive,inactive,inactive
CCCS(=O)(=O)Nc1ccc(F)c(C(=O)c2c[nH]c3ncc(Cl)cc23)c1F,–,inactive,–,–,–
CC(c1cc2ccccc2s1)N(O)C(N)=O (stereo unspecified),inactive,inactive,–,–,–
CCc1ccc(CCOc2ccc(CC3SC(=O)NC3=O)cc2)nc1 (stereo unspecified),inactive,inactive,–,–,–
O=C(O)[C@@H](c1ccc(OCc2ccc3ccccc3n2)cc1)C1CCCC1,inactive,inactive,–,–,–
Cc1cnc(NC(=O)C2=C(O)c3ccccc3S(=O)(=O)N2C)s1,inactive,inactive,–,–,inactive
